In the supplement of paper PMC9588786:
± gives the standard deviation of the averaged measurements.

tested on: HT-1080; assay: relative cell viability with RSL3 co-treatment (fraction of control); higher = stronger protection from RSL3-induced ferroptosis (higher viability); conditions: 10 µM
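Further: viability read as CCK-8 absorbance at 450 nm in cells co-exposed to the GPX4 inhibitor RSL3, relative to a 0.01% DMSO vehicle control.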

Q: For `C[C@@H]1COC(Nc2ccc3ncnc(Nc4ccc(OCc5nccs5)c(Cl)c4)c3c2)=N1` [Varlitinib], which relative cell viability is on record?
A: 0.597 ± 0.1

Q: `CNC(=O)c1ccccc1Sc1ccc2c(/C=C/c3ccccn3)n[nH]c2c1` [Axitinib] was tested. Which relative cell viability did it give?
A: 0.63 ± 0.22

Q: Which relative cell viability does the source give for `C=CC(=O)Nc1cccc(Oc2nc(Nc3ccc(N4CCN(C)CC4)cc3)ncc2Cl)c1` here?
A: 0.337 ± 0.057

Q: For `CN1CCCN(C(=O)c2cccc(-c3ccc(/C=C4/C(=O)Nc5ccc(Cl)cc54)o3)c2)CC1`, which relative cell viability is on record?
A: 0.743 ± 0.061

Q: How did the relative cell viability turn out when `Cc1cnc(Nc2ccc(N3CCN(C)CC3)cc2)nc1Nc1cccc(S(=O)(=O)NC(C)(C)C)c1` was run?
A: 0.223 ± 0.061

Q: How did the relative cell viability turn out when `COc1cc2ncc(-c3ccccc3)nc2cc1OC` [Tyrphostin AG 1296] was run?
A: 0.567 ± 0.11

Q: `C=CC(=O)Nc1cccc(Oc2nc(Nc3ccc(N4CCN(C)CC4)cc3OC)ncc2Cl)c1` was tested. Which relative cell viability did it give?
A: 0.927 ± 0.04

Q: `Oc1ccc(-c2nc(-c3ccc(F)cc3)c(-c3ccncc3)[nH]2)cc1` was tested. Which relative cell viability did it give?
A: 0.717 ± 0.05

Q: With `C[C@@H](Oc1cc(-c2cnn(C3CCNCC3)c2)cnc1N)c1c(Cl)ccc(F)c1Cl` as the compound, how does the relative cell viability read?
A: 0.7 ± 0.026

Q: Which relative cell viability does the source give for `CC[C@H](Nc1ncnc2[nH]cnc12)c1nc2cccc(F)c2c(=O)n1-c1ccccc1` [Idelalisib (CAL-101, GS-1101)] here?
A: 0.753 ± 0.031

Q: For `Cc1nc(Nc2ncc(C(=O)Nc3c(C)cccc3Cl)s2)cc(N2CCN(CCO)CC2)n1` [Dasatinib], which relative cell viability is on record?
A: 0.553 ± 0.091

Q: How did the relative cell viability turn out when `CC(C)(C)NS(=O)(=O)c1cncc(-c2cc(F)c3nc(N)nn3c2)c1` was run?
A: 0.803 ± 0.15

Q: How did the relative cell viability turn out when `Nc1nc(Nc2ccc(S(N)(=O)=O)cc2)nn1C(=O)c1c(F)cccc1F` was run?
A: 0.53 ± 0.095

Q: Which relative cell viability does the source give for `CCCCCCCCCCCCc1ccc(S(=O)(=O)Nc2nncs2)cc1` here?
A: 0.877 ± 0.09

Q: With `Cn1cc(C2=C(c3ccc(Cl)cc3Cl)C(=O)NC2=O)c2ccccc21` as the compound, how does the relative cell viability read?
A: 0.8333 ± 0.0058

Q: With `O=C1NC(=O)C(=Cc2ccc(-c3ccc(F)cc3)o2)S1` (stereo in doubt) as the compound, how does the relative cell viability read?
A: 0.887 ± 0.11

Q: Which relative cell viability does the source give for `COc1ccc(C(=O)Nc2sc3c(c2C(N)=O)CCCC3)cc1OC` here?
A: 0.66 ± 0.087

Q: `CCN1CCN(Cc2ccc(Nc3ncc(F)c(-c4cc(F)c5nc(C)n(C(C)C)c5c4)n3)nc2)CC1` was tested. Which relative cell viability did it give?
A: 0.42 ± 0.026

Q: How did the relative cell viability turn out when `O=c1cc(-c2ccccc2)oc2c(O)c(O)ccc12` [7,8-Dihydroxyflavone] was run?
A: 0.713 ± 0.011

Q: How did the relative cell viability turn out when `Cc1ccc2nc(NCCN)c3ncc(C)n3c2c1` was run?
A: 0.703 ± 0.015

Q: For `NCC(=O)Nc1ccc(-n2nc(C(F)(F)F)cc2-c2ccc3c(ccc4ccccc43)c2)cc1`, which relative cell viability is on record?
A: 0.06 ± 0.056

Q: How did the relative cell viability turn out when `Cn1cnc(N)c2ncnc1-2` [3-Methyladenine (3-MA)] was run?
A: 0.76 ± 0.078

Q: How did the relative cell viability turn out when `CC(C)N(CCC(=O)c1ccc2ccccc2c1)Cc1ccccc1` was run?
A: 0.863 ± 0.12

Q: For `CCc1ccc(/C=C2/SC(=S)NC2=O)cc1`, which relative cell viability is on record?
A: 0.62 ± 0.087

Q: How did the relative cell viability turn out when `CN1CCN(S(=O)(=O)c2ccc(-c3cnc(N)c(C(=O)Nc4cccnc4)n3)cc2)CC1` was run?
A: 0.56 ± 0.087

Q: Which relative cell viability does the source give for `O=C(NOCC(O)CO)c1cc(Br)c(F)c(F)c1Nc1ccc(I)cc1F` (stereo not drawn) here?
A: 0.897 ± 0.061

Q: How did the relative cell viability turn out when `OCCn1cc(-c2cnc3nnn(Cc4ccc5ncccc5c4)c3n2)cn1` was run?
A: 0.813 ± 0.09

Q: How did the relative cell viability turn out when `CC(C)CC(=O)Nc1n[nH]c2c1CN(C(=O)C1CCN(C)CC1)C2(C)C` was run?
A: 0.78 ± 0.069

Q: How did the relative cell viability turn out when `COc1cccc(-n2c(=O)[nH]c3cc(Cl)n(-c4ccc(-c5cccc(OC)c5O)cc4)c3c2=O)c1` was run?
A: 0.807 ± 0.081

Q: How did the relative cell viability turn out when `CS(=O)(=O)CCNCc1ccc(-c2ccc3ncnc(Nc4ccc(OCc5cccc(F)c5)c(Cl)c4)c3c2)o1` was run?
A: 0.673 ± 0.032

Q: For `CC(C)(O)CC(=O)NCCn1ccc2ncnc(Nc3ccc(Oc4cccc(C(F)(F)F)c4)c(Cl)c3)c21`, which relative cell viability is on record?
A: 0.567 ± 0.04

Q: `CO[C@H]1CC[C@H](N2C(=O)CNc3ncc(-c4ccc(C(C)(C)O)nc4)nc32)CC1` was tested. Which relative cell viability did it give?
A: 0.733 ± 0.091

Q: Which relative cell viability does the source give for `C[C@@]1(C(=O)Nc2ccc(F)nc2)CCCN1c1nc(Nc2cc(C3CC3)n[nH]2)c2cccn2n1` here?
A: 0.483 ± 0.05

Q: With `COc1cc(Nc2c(C#N)cnc3cc(OCCCN4CCN(C)CC4)c(OC)cc23)c(Cl)cc1Cl` [Bosutinib (SKI-606)] as the compound, how does the relative cell viability read?
A: 0.867 ± 0.035

Q: With `CCS(=O)(=O)c1cccc(-c2cc(C(=O)NC3CCN(C)CC3)c(C)c3[nH]c4ncc(C)cc4c23)c1` as the compound, how does the relative cell viability read?
A: 0.397 ± 0.046

Q: Which relative cell viability does the source give for `CN(c1ccccc1CNc1nc(Nc2ccc3c(c2)CC(=O)N3)ncc1C(F)(F)F)S(C)(=O)=O` here?
A: 0.723 ± 0.045

Q: Which relative cell viability does the source give for `Oc1cc(O)cc(/C=C/c2ccc(O)c(O)c2)c1` [Piceatannol] here?
A: 0.717 ± 0.04

Q: How did the relative cell viability turn out when `CCc1cnn2c(NCc3ccc[n+]([O-])c3)cc(N3CCCC[C@H]3CCO)nc12` was run?
A: 0.61 ± 0.1
